{"source": "PubChem BioAssay (NCI)", "note": "About 83,000 compounds went through this panel and 20% of them were active in at least one assay; those are over-represented in the sample as a whole.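 Plates (96-well) were seeded with cells, treated with compound at one concentration, and incubated for 48 hours before percent growth was determined.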 Unmarked numbers belong to inactive results. The source made the active and inactive calls. Rule for the calls: active = growth percent below 10; inactive = the rest.", "data": [{"test_system": "OVCAR-5 ovarian", "test": "NCI-60 one-dose screen, 48 h (100 = growth as untreated, 0 = no growth, -100 = all killed)", "conditions": "10 µM unless noted", "values": [{"molecule": "C=CCNC(=S)N/C=C(/C(=O)c1ccccc1)c1ccccc1", "growth": "97.7%"}, {"molecule": "Cc1ccc(C2CCCCC2)cc1Br", "growth": "94.3%"}, {"molecule": "OCCc1ccc(Cl)cc1", "growth": "97.8%"}, {"molecule": "C/C(O)=C(/C=N/C(=S)Nc1ccccc1)C(=O)Nc1ccccc1C", "growth": "117%"}, {"molecule": "CC1(C)OC(=O)CC1=O", "growth": "101%"}, {"molecule": "CN(C)CCOC(=O)Nc1ccc(Cc2ccc(NC(=O)OCCN(C)C)cc2)cc1", "growth": "85.1% [100 µM]"}, {"molecule": "O=c1nc(Nc2cccc(Cl)c2)oc2cc(Cl)oc(=O)c12", "growth": "88%"}, {"molecule": "OCCNc1ccccc1", "growth": "107%"}, {"molecule": "O=C(Oc1ccccc1Cl)c1ccc(Cl)cc1Cl", "growth": "109%"}, {"molecule": "COc1cc(OC)c2cc(C(=O)c3ccc(C#N)cc3)c(=O)oc2c1", "growth": "89.9%"}, {"molecule": "CC(C)C1CCC(C)C(O)C1", "note": "(configuration not stated)", "growth": "108%"}, {"molecule": "O=C(NC1CCCCC1)c1ccc(Cl)cc1", "growth": "99.5%"}, {"molecule": "O=C1C=Cc2ccccc2/C1=C/c1[nH]c(=O)[nH]c1O", "growth": "86.7%"}, {"molecule": "NC(CO)(CO)c1ccccc1", "growth": "101%"}, {"molecule": "Nc1cc(N)ncn1", "growth": "96.5%"}, {"molecule": "S=C(Sc1ccc(Cl)cc1)Sc1ccc(Cl)cc1", "growth": "60.1%"}, {"molecule": "CCOc1ccc(C(=O)O)cc1", "growth": "105%"}, {"molecule": "COc1cccc(C(=O)NNC(=O)c2cccc3ccccc23)c1", "growth": "125%"}]}, {"test_system": "OVCAR-4 ovarian", "test": "NCI-60 one-dose screen, 48 h (100 = growth as untreated, 0 = no growth, -100 = all killed)", "conditions": "10 µM unless noted", "values": [{"molecule": "NC(=O)N1CCOCC1", "growth": "103%"}, {"molecule": "N#Cc1ccc(OC(=O)Nc2c(Cl)cc(Cl)cc2Cl)cc1", "growth": "109%"}, {"molecule": "CCOC(=O)/C(C)=C\\c1ccc(OC)c(OC)c1", "growth": "101%"}, {"molecule": "O=S(Cc1ccccc1)/C(=C/NC(=S)Nc1ccccc1)c1ccccc1", "note": "(configuration not stated)", "growth": "98.3%"}, {"molecule": "C/C(=N\\O)c1ccccn1", "growth": "97.3%"}, {"molecule": "CC(C)NC(=O)OCc1c(COC(=O)NC(C)C)c(-c2ccc(Cl)cc2)n2c1CCC2", "growth": "48.9%"}, {"molecule": "CC(=O)NNC(=S)/N=C\\C(C(=O)c1ccccc1)=C(/O)c1ccccc1", "growth": "114%"}, {"molecule": "C=CCS(C)(=O)=O", "growth": "113%"}, {"molecule": "O=C(NCc1ccccc1)c1cccc([N+](=O)[O-])c1", "growth": "111%"}, {"molecule": "c1ccc(-c2ccc3ccccc3c2)cc1", "growth": "108%"}, {"molecule": "Cc1ccccc1NC(=O)Oc1ccc(Cl)cc1C(=O)c1ccccc1", "growth": "102%"}, {"molecule": "CCC(C)c1c(N)n(S(=O)(=O)c2ccc(C)cc2)oc1=O", "note": "(configuration not stated)", "growth": "109%"}, {"molecule": "O=Cc1c(O)c2ccccc2[nH]c1=O", "growth": "106%"}, {"molecule": "COC(=O)c1ccccc1C(=O)c1c(C)cc(C)cc1C", "growth": "99.9%"}, {"molecule": "N=C(N)c1nn(C2OC(CO)C(O)C2O)c2nc[nH]c(=O)c12", "note": "(configuration not stated)", "growth": "-6.89% (active)"}, {"molecule": "COc1cccc(C(=O)O)c1OC", "growth": "95%"}, {"molecule": "O=C(O)c1cc(I)ccc1O", "growth": "107%"}, {"molecule": "CC(=O)NNC(=S)N/C=C/c1c(C)ccc([N+](=O)[O-])c1[N+](=O)[O-]", "growth": "106%"}, {"molecule": "NNc1ncnc2c1ncn2C1OC(CO)C(O)C1O", "note": "(configuration not stated)", "growth": "45%"}, {"molecule": "C=CCNC(=S)N/C=C(/C(=O)c1ccccc1)c1ccccc1", "growth": "110%"}, {"molecule": "Cc1ccc(C2CCCCC2)cc1Br", "growth": "119%"}, {"molecule": "OCCc1ccc(Cl)cc1", "growth": "103%"}, {"molecule": "C/C(O)=C(/C=N/C(=S)Nc1ccccc1)C(=O)Nc1ccccc1C", "growth": "83%"}, {"molecule": "CC1(C)OC(=O)CC1=O", "growth": "106%"}, {"molecule": "CN(C)CCOC(=O)Nc1ccc(Cc2ccc(NC(=O)OCCN(C)C)cc2)cc1", "growth": "94.6% [100 µM]"}, {"molecule": "O=c1nc(Nc2cccc(Cl)c2)oc2cc(Cl)oc(=O)c12", "growth": "89.9%"}, {"molecule": "OCCNc1ccccc1", "growth": "101%"}, {"molecule": "O=C(Oc1ccccc1Cl)c1ccc(Cl)cc1Cl", "growth": "109%"}, {"molecule": "COc1cc(OC)c2cc(C(=O)c3ccc(C#N)cc3)c(=O)oc2c1", "growth": "96.3%"}, {"molecule": "CC(C)C1CCC(C)C(O)C1", "note": "(configuration not stated)", "growth": "108%"}, {"molecule": "O=C(NC1CCCCC1)c1ccc(Cl)cc1", "growth": "108%"}, {"molecule": "O=C1C=Cc2ccccc2/C1=C/c1[nH]c(=O)[nH]c1O", "growth": "41%"}, {"molecule": "NC(CO)(CO)c1ccccc1", "growth": "104%"}, {"molecule": "Nc1cc(N)ncn1", "growth": "99%"}, {"molecule": "S=C(Sc1ccc(Cl)cc1)Sc1ccc(Cl)cc1", "growth": "10.1%"}, {"molecule": "CCOc1ccc(C(=O)O)cc1", "growth": "103%"}, {"molecule": "COc1cccc(C(=O)NNC(=O)c2cccc3ccccc23)c1", "growth": "109%"}]}, {"test_system": "SK-OV-3 ovarian", "test": "NCI-60 one-dose screen, 48 h (100 = growth as untreated, 0 = no growth, -100 = all killed)", "conditions": "10 µM unless noted", "values": [{"molecule": "NC(=O)N1CCOCC1", "growth": "103%"}, {"molecule": "N#Cc1ccc(OC(=O)Nc2c(Cl)cc(Cl)cc2Cl)cc1", "growth": "99.7%"}, {"molecule": "CCOC(=O)/C(C)=C\\c1ccc(OC)c(OC)c1", "growth": "103%"}, {"molecule": "O=S(Cc1ccccc1)/C(=C/NC(=S)Nc1ccccc1)c1ccccc1", "note": "(configuration not stated)", "growth": "91.4%"}, {"molecule": "C/C(=N\\O)c1ccccn1", "growth": "109%"}, {"molecule": "CC(C)NC(=O)OCc1c(COC(=O)NC(C)C)c(-c2ccc(Cl)cc2)n2c1CCC2", "growth": "40.8%"}, {"molecule": "CC(=O)NNC(=S)/N=C\\C(C(=O)c1ccccc1)=C(/O)c1ccccc1", "growth": "91.8%"}, {"molecule": "C=CCS(C)(=O)=O", "growth": "90.3%"}, {"molecule": "O=C(NCc1ccccc1)c1cccc([N+](=O)[O-])c1", "growth": "108%"}, {"molecule": "c1ccc(-c2ccc3ccccc3c2)cc1", "growth": "90.5%"}, {"molecule": "Cc1ccccc1NC(=O)Oc1ccc(Cl)cc1C(=O)c1ccccc1", "growth": "95.4%"}, {"molecule": "CCC(C)c1c(N)n(S(=O)(=O)c2ccc(C)cc2)oc1=O", "note": "(configuration not stated)", "growth": "113%"}, {"molecule": "O=Cc1c(O)c2ccccc2[nH]c1=O", "growth": "105%"}, {"molecule": "COC(=O)c1ccccc1C(=O)c1c(C)cc(C)cc1C", "growth": "102%"}, {"molecule": "N=C(N)c1nn(C2OC(CO)C(O)C2O)c2nc[nH]c(=O)c12", "note": "(configuration not stated)", "growth": "-15.7% (active)"}, {"molecule": "COc1cccc(C(=O)O)c1OC", "growth": "91.6%"}, {"molecule": "O=C(O)c1cc(I)ccc1O", "growth": "103%"}, {"molecule": "CC(=O)NNC(=S)N/C=C/c1c(C)ccc([N+](=O)[O-])c1[N+](=O)[O-]", "growth": "105%"}, {"molecule": "NNc1ncnc2c1ncn2C1OC(CO)C(O)C1O", "note": "(configuration not stated)", "growth": "2.11% (active)"}, {"molecule": "C=CCNC(=S)N/C=C(/C(=O)c1ccccc1)c1ccccc1", "growth": "110%"}, {"molecule": "Cc1ccc(C2CCCCC2)cc1Br", "growth": "96.5%"}, {"molecule": "OCCc1ccc(Cl)cc1", "growth": "100%"}, {"molecule": "C/C(O)=C(/C=N/C(=S)Nc1ccccc1)C(=O)Nc1ccccc1C", "growth": "101%"}, {"molecule": "CC1(C)OC(=O)CC1=O", "growth": "91.6%"}, {"molecule": "CN(C)CCOC(=O)Nc1ccc(Cc2ccc(NC(=O)OCCN(C)C)cc2)cc1", "growth": "137% [100 µM]"}, {"molecule": "O=c1nc(Nc2cccc(Cl)c2)oc2cc(Cl)oc(=O)c12", "growth": "98.4%"}, {"molecule": "OCCNc1ccccc1", "growth": "105%"}, {"molecule": "O=C(Oc1ccccc1Cl)c1ccc(Cl)cc1Cl", "growth": "99.6%"}, {"molecule": "COc1cc(OC)c2cc(C(=O)c3ccc(C#N)cc3)c(=O)oc2c1", "growth": "100%"}, {"molecule": "CC(C)C1CCC(C)C(O)C1", "note": "(configuration not stated)", "growth": "106%"}, {"molecule": "O=C(NC1CCCCC1)c1ccc(Cl)cc1", "growth": "114%"}, {"molecule": "O=C1C=Cc2ccccc2/C1=C/c1[nH]c(=O)[nH]c1O", "growth": "32.8%"}, {"molecule": "NC(CO)(CO)c1ccccc1", "growth": "105%"}, {"molecule": "Nc1cc(N)ncn1", "growth": "125%"}, {"molecule": "S=C(Sc1ccc(Cl)cc1)Sc1ccc(Cl)cc1", "growth": "109%"}, {"molecule": "CCOc1ccc(C(=O)O)cc1", "growth": "98.8%"}, {"molecule": "COc1cccc(C(=O)NNC(=O)c2cccc3ccccc23)c1", "growth": "100%"}]}]}
